The values that follow come from PubChem BioAssay (Tox21).

A short description of test [1]: Caspase-3/7 induction in HepG2 cells by small molecules, qHTS assay (AID 1346978). Note: nearly all actives have a fitted effect of over 15% in size. The gist of the method:
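Wild-type HepG2 cells (2,000/well) were settled 5 h at 37 C, 5% CO2, then exposed to compounds in DMSO for 17 h. Caspase-3/7 activity was read by luminescence 30 min after adding Caspase-Glo 3/7 reagent at room temperature.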

A short description of test [2]: Caspase-3/7 induction in CHO-K1 cells by small molecules, qHTS cell viability counter screen (AID 1346979). Note: nearly all actives have a fitted effect of over 35% in size. Note: potency is the fitted concentration of half-maximal effect. The gist of the method:
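Wild-type CHO-K1 cells (1,500/well) treated with compound after 5 h plating; after 16 h at 37C, viability read as CellTiter-Fluor fluorescence following 1 h reagent incubation, in the same wells as the caspase read.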

The nature of test [3]: Caspase-3/7 induction in CHO-K1 cells by small molecules, qHTS assay (AID 1346980). Note: nearly all actives have a fitted effect of over 15% in size. The gist of the method:
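Wild-type cells were seeded at 1,500 per well and settled 5 hr at 37 C, 5% CO2, then exposed to DMSO-dissolved compounds for 17 hr. Caspase-Glo 3/7 reagent was added, and luminescence was read after 30min at room temperature.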

A short description of test [4]: Caspase-3/7 induction in HepG2 cells by small molecules, qHTS cell viability counter screen (AID 1346981). Note: series mostly up to about 92 µM; nearly all actives have a fitted effect of over 30% in size. The gist of the method:
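Steps: seed 2,000 HepG2 cells per well; incubate 5 hr at 37 C; pin-add compounds in DMSO; incubate 16 hr; add CellTiter-Fluor; after 1 hr at 37 C and 5% CO2, read fluorescence.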

Test [5] deals with Nuclear receptor subfamily 1 group I member 2 (Homo sapiens) (UniProt O75469). Nature of the test: Human pregnane X receptor (PXR) small molecule agonists, qHTS assay (AID 1346982). Note: nearly all actives have a fitted effect of over 35% in size. Note: potency is the fitted concentration of half-maximal effect. The essentials:
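Agonist mode qHTS: PXR-Luc HepG2 cells plated 5 hr before DMSO-dissolved compounds were pinned in, cultured 24 hr at 37 C, 5% CO2; ONE-Glo luminescence readout.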

Test [6] addresses Cytochrome P450 2D6 (Homo sapiens) (UniProt P10635). In words: Cytochrome P450 Family 2 Subfamily D Member 6 (CYP2D6) small molecule antagonists: luciferase reporter qHTS assay (AID 1671196). Note: nearly all actives have a fitted effect of over 50% in size. Note: potency is the fitted concentration of half-maximal effect. The gist of the method: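 P450-Glo format: CYP2D6 converts a proluciferin substrate to luciferin in an NADPH-driven reaction lasting 1 h at room temperature. Light output, proportional to CYP2D6 activity, reflects interference by test chemicals.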

Test [7] deals with Cytochrome P450 2C19 (Homo sapiens) (UniProt P33261). Nature of the test: Cytochrome P450 Family 2 Subfamily C Member 19 (CYP2C19) small molecule antagonists: luciferase reporter qHTS assay (AID 1671197). Note: nearly all actives have a fitted effect of over 65% in size. Note: potency is the fitted concentration of half-maximal effect. The gist of the method:
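Luminescent readout of CYP2C19 activity: luciferin product detected 20 min after adding detection reagent. Before that, compound and enzyme-substrate mix preincubated 10 min at room temperature; NADPH-regenerating system started a 1 h, 37C reaction. Ketoconazole as positive control.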

Test [8] addresses Cytochrome P450 2C9 (Homo sapiens) (UniProt P11712). In words: Cytochrome P450 Family 2 Subfamily C Member 9 (CYP2C9) small molecule antagonists: luciferase reporter qHTS assay (AID 1671198). Note: nearly all actives have a fitted effect of over 50% in size. Note: potency is the fitted concentration of half-maximal effect. The gist of the method: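 CYP2C9 activity was measured with a P450-Glo proluciferin substrate. Enzyme–substrate mix was held with compound for 10 min at room temperature, then NADPH regeneration solution was added for 1 h at 37C. Luciferin product was read as luminescence.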

Test [9] deals with Cytochrome P450 1A2 (Homo sapiens) (UniProt P05177). Nature of the test: Cytochrome P450 Family 1 Subfamily A Member 2 (CYP1A2) small molecule antagonists: luciferase reporter qHTS assay (AID 1671199). Note: nearly all actives have a fitted effect of over 50% in size. Note: potency is the fitted concentration of half-maximal effect. The gist of the method:
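Inhibition of CYP1A2 conversion of proluciferin to luciferin, detected by luminescence. Reaction run 1 h at room temperature with NADPH regeneration after brief compound preincubation.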

The target in test [10] is Voltage-gated inwardly rectifying potassium channel KCNH2 (Homo sapiens) (UniProt Q12809). In words: Human Ether-a-go-go-Related Gene (hERG) channel small molecule antagonists: fluorescence cell-based qHTS assay (AID 1671200). Note: nearly all actives have a fitted effect of over 50% in size. Note: potency is the fitted concentration of half-maximal effect. The gist of the method: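 hERG-U2OS cells plated overnight at 37 C, loaded with FluxOR II dye 1 h at RT in dark; after 10 min, thallium stimulus added. Fluorescence (480/540 nm) read kinetically for 2 min at 1 s intervals.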
Sequence of Voltage-gated inwardly rectifying potassium channel KCNH2 (Homo sapiens) (Q12809 whole entry, looked up): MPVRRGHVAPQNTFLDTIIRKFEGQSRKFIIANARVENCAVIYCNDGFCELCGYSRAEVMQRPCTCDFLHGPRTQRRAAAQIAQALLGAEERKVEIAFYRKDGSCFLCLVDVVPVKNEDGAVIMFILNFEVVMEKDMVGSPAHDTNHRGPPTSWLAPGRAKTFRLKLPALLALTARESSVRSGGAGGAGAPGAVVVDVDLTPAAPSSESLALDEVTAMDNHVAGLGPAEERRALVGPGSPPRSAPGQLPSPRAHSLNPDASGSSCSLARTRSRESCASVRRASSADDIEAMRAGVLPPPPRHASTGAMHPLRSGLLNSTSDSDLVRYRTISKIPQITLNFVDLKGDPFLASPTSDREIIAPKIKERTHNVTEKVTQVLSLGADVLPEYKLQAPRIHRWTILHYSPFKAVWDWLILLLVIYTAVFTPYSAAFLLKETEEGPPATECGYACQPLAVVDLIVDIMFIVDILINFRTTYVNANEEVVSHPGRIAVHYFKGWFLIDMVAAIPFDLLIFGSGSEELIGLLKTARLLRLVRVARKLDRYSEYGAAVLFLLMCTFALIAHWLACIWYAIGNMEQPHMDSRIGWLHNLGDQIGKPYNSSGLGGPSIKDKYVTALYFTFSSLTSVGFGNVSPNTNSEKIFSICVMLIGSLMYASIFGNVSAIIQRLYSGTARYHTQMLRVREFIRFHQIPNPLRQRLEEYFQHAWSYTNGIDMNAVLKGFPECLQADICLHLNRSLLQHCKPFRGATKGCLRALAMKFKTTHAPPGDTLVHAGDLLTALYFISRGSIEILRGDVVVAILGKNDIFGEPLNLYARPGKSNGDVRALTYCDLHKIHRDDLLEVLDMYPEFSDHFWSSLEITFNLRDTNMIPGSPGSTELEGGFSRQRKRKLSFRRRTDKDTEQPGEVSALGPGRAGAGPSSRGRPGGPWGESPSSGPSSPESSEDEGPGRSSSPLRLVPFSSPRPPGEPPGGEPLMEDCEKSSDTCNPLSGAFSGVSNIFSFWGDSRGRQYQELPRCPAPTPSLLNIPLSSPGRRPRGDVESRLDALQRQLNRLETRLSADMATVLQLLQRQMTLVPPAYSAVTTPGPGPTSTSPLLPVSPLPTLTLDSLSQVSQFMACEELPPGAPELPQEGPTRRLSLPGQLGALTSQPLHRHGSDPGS

The target of test [11] is Cytochrome P450 3A4 (Homo sapiens) (UniProt P08684). In words: Cytochrome P450 Family 3 Subfamily A Member 4 (CYP3A4) small molecule antagonists: luciferase reporter qHTS assay (AID 1671201). The essentials:
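P450-Glo CYP3A4 luminescent assay: compounds preincubated 10 min at room temperature with enzyme and proluciferin substrate, NADPH regeneration added, 1 h room-temperature reaction, stopped with luciferin detection reagent; luminescence read after 20 min. Ketoconazole positive control.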

The target of test [12] is Nuclear receptor subfamily 1 group I member 2 (Rattus norvegicus) (UniProt Q9R1A7). In words: Rat pregnane X receptor (rPXR) activation by small molecules, qHTS assay (AID 1346983). Note: nearly all actives have a fitted effect of over 20% in size. Particulars: rPXR luciferase reporter cells, One-Glo luminescence, 24 h; max activation: active compounds read high. The gist of the method:
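Cell-based rPXR luciferase reporter assay, 2,000 cells per well, rested 5hr at 37 C before compound addition in DMSO, then 24 hr at 37 C. One-Glo reagent was added and luminescence read after 30 min at room temperature.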

For test [13], the target named is Nuclear receptor subfamily 1 group I member 2 (Homo sapiens) (UniProt O75469). In words: CYP3A4 induction through human pregnane X receptor (PXR) by small molecules, qHTS assay (AID 1346984). Note: nearly all actives have a fitted effect of over 40% in size. The gist of the method:
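Steps: seed DPX-2 cells, 5 hr at 37C; pin-transfer compounds; 24 hr at 37C; add Luciferin-IPA (3uM final), 3 hr at 37C; add One-Glo, 30 min RT; read luminescence.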

For test [14] the target is unchanged. In words: Human pregnane X receptor (PXR) activation by small molecules, qHTS assay (AID 1346985). Note: nearly all actives have a fitted effect of over 40% in size. The essentials: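 DPX-2 cells (HepG2 co-transfected with a PXR response element and a CYP3A4-promoter luciferase construct) were seeded at 2,000 per well, rested 5 hr at 37C, then exposed to DMSO-dissolved compounds for 24 hr. Activation was read as luciferase luminescence.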

Values without a mark were called inactive. Inconclusive results are not listed. Activity calls are given as the source filed them. Calls come from the whole dose curve; as a rule, active = well fitted curve in the direction sought with a large enough effect in the repeat runs; inconclusive = weak or mixed curves; inactive = no such curve, though single readings can be large; an effect the other way counts as inactive or inconclusive.
% is set by controls: 0 for no effect and ±100 for the full control effect.

Sequence of Nuclear receptor subfamily 1 group I member 2 (Homo sapiens) (O75469 whole entry, looked up): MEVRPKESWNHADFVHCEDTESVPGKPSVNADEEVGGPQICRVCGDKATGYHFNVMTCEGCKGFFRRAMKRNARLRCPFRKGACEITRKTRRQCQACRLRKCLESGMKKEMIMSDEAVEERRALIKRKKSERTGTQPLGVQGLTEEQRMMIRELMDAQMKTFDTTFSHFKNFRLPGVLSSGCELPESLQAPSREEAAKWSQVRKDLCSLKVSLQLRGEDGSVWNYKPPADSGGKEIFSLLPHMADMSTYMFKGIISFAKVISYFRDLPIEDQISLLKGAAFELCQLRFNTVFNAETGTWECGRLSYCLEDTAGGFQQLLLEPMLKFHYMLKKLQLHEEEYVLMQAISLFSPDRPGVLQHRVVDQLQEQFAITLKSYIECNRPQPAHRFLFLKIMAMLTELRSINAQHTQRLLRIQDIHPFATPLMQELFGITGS
Sequence of Cytochrome P450 1A2 (Homo sapiens) (P05177 whole entry, looked up): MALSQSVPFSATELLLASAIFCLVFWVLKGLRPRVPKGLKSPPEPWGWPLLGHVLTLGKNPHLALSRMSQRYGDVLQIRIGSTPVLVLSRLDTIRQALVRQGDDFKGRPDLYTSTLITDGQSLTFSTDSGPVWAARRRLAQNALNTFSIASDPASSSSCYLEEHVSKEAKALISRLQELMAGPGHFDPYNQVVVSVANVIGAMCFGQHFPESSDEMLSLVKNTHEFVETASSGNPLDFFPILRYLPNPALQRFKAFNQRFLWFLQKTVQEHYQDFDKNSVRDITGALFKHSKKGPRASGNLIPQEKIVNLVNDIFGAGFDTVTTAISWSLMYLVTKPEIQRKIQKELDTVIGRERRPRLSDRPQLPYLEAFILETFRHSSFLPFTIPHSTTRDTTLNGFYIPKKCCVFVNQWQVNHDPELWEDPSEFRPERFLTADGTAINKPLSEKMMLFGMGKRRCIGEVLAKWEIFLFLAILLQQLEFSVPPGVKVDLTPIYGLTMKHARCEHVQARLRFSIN
Sequence of Cytochrome P450 3A4 (Homo sapiens) (P08684 whole entry, looked up): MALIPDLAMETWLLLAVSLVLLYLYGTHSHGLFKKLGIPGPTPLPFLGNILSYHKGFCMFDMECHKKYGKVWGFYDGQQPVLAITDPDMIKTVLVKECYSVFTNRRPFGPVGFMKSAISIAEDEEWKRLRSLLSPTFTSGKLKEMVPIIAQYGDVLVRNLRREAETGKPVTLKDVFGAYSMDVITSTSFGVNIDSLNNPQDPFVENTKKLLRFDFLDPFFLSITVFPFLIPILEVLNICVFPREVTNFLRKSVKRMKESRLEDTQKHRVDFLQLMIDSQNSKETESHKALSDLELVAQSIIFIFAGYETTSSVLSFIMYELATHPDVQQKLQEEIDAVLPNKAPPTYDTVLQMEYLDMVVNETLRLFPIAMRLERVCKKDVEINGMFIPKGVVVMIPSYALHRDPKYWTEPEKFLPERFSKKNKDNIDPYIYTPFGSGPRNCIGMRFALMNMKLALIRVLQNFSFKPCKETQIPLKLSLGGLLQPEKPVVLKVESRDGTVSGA
Sequence of Cytochrome P450 2C19 (Homo sapiens) (P33261 whole entry, looked up): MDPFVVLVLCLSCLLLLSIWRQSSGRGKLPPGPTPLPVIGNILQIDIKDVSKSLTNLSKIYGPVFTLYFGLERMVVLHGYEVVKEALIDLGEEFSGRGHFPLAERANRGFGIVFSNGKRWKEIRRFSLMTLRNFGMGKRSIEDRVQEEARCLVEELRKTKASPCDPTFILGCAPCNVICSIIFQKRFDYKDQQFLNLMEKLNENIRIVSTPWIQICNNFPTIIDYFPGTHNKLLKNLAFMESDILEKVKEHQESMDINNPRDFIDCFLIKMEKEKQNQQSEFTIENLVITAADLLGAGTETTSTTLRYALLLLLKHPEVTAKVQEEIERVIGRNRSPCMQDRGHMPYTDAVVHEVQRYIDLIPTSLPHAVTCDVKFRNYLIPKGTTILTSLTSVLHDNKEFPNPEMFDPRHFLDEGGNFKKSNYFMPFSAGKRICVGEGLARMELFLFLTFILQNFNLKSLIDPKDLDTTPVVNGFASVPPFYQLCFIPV
Sequence of Cytochrome P450 2D6 (Homo sapiens) (P10635 whole entry, looked up): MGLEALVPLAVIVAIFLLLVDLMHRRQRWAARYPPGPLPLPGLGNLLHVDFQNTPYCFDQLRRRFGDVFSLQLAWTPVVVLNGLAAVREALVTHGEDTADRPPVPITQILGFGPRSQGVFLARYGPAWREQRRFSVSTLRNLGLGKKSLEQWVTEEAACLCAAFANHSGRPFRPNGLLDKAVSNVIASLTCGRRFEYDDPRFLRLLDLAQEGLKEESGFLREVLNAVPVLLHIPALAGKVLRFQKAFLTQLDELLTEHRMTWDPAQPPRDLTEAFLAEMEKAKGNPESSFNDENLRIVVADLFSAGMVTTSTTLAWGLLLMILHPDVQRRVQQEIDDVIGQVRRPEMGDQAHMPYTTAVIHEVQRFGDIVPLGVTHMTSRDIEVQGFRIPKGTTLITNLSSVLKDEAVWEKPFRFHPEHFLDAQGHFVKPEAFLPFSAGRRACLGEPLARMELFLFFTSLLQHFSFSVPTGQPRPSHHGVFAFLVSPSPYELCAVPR
Sequence of Cytochrome P450 2C9 (Homo sapiens) (P11712 whole entry, looked up): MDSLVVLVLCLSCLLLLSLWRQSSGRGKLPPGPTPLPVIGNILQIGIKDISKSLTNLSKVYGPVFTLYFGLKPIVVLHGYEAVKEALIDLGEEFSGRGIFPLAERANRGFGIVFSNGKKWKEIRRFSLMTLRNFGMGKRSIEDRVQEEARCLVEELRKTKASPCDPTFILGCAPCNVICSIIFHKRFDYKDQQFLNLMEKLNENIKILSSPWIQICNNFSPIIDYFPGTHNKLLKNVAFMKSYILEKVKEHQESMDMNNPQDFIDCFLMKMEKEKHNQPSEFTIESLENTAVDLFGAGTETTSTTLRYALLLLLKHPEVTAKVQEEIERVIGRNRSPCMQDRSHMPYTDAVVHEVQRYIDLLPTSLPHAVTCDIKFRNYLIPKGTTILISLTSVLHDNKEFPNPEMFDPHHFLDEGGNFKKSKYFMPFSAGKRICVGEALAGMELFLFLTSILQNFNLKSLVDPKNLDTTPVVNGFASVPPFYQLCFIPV
Sequence of Nuclear receptor subfamily 1 group I member 2 (Rattus norvegicus) (Q9R1A7 whole entry, looked up): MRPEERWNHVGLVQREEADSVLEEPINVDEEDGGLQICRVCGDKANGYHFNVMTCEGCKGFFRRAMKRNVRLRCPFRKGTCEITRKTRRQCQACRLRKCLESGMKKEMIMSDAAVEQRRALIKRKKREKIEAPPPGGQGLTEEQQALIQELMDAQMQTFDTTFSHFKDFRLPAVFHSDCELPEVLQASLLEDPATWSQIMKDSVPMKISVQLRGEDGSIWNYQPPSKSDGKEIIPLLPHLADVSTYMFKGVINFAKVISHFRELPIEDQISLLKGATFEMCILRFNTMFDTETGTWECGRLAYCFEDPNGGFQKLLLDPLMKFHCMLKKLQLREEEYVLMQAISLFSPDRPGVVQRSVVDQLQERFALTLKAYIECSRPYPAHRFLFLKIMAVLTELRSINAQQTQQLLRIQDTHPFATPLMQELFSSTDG

In the case of `CC(=O)OC1CCCCC1`, the Potency result in test [1], in test [2], in test [3], in test [4], in test [5] and in [6] was “inactive” in each case. Besides, the Potency entry in test [7], in test [8], in test [9], in test [10] and in test [11] was “inactive” throughout.

Turning to `C=C(C)CCCC`, the Potency entry in test [1], in test [2], in test [3], in test [4], in test [5] and in [6] was “inactive” each time. In addition, the Potency entry in test [7], in [8], in [9], in [10] and in [11] was “inactive” each time.

In the case of `CC1=CP(=O)(c2ccccc2)CC1` (stereo not given), the Potency result in [1], in test [2], in test [3], in [4], in test [5] and in [6] was “inactive” throughout. In addition, the Potency entry in [7], in test [8], in test [9], in test [10] and in test [11] was “inactive” in each case.

`CCC(C)c1ccccc1` (stereo not given): the Potency entry in test [1], in test [2], in test [3], in test [4], in [5] and in test [6] was “inactive” each time. Moreover, the Potency result in test [7], in test [8], in test [9] and in [10] was “inactive” throughout.

For `CCCCN(CCCC)CCC(O)c1cc2c(Cl)cc(Cl)cc2c2cc(C(F)(F)F)ccc12` (stereo not given), the Potency entry in test [1], in test [3], in test [4], in test [13], in [14] and in test [7] was “inactive” in each case. In test [8], the Potency entry is “inactive”. The Potency in test [2] was 26.6 µM (active); in test [5] it was 21.1 µM (active); in test [6], 1.55 µM (active); in [10] it was 1.07 µM (active). Also, the max activation in [12] was -2.62%.

As to `COc1cccc(OC)c1O`, the Potency result in test [1], in test [2], in test [3], in [4], in test [5] and in test [10] was “inactive” throughout. The Potency entry in test [11] was “inactive”. For the same molecule, the Potency in test [6] was 6.33 µM (active); in [7], 39.9 µM (active); in test [8], 35.6 µM (active); in test [9], 35.6 µM (active).

On to `Cc1cnccn1`, for which the Potency result in test [1], in test [2], in test [3], in [4], in test [5] and in test [6] was “inactive” in each case. Besides, the Potency entry in test [7], in test [8], in test [9], in test [10] and in test [11] was “inactive” each time.

In the case of `O=c1cccc[nH]1`, the Potency result in test [1], in [2], in test [3], in [4], in test [5] and in [6] was “inactive” each time. For the same molecule, the Potency result in test [7], in test [8], in test [9], in test [10] and in test [11] was “inactive” each time.

Take `O=S(=O)(O)CCCN1CCOCC1`: the Potency entry in [1], in test [2], in test [3], in test [4], in [5] and in [6] was “inactive” in each case. For the same molecule, the Potency result in [7], in [8], in [9], in [10] and in [11] was “inactive” throughout.

Consider `CCOB(OCC)OCC`, for which the Potency entry in [1], in test [2], in test [3], in [4], in test [5] and in test [6] was “inactive” in each case. Also, the Potency result in test [7], in [8], in test [9], in test [10] and in test [11] was “inactive” in each case.
